Screening data (PubChem)
The list is not random: actives were taken first. Their share in the collection is about 19%.
TDP1 cell CPT – growth inhibition of DT40 Tdp1-/-;hTDP1 cells with camptothecin (screen for TDP1 inhibitors); chicken DT40 Tdp1-/-;hTDP1 cells + 20 nM CPT, ATP luminescence, 48 h; Potency, µM (highest dose often 46.2 µM), without a hit: top-dose activity change, negative = growth inhibition, most hits filed as inhibitors; hit rate 12% among 420,000; also: potency is read from the fitted curve at half-maximal effect; nearly all actives have a fitted effect of over 55% in size
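Chicken DT40 Tdp1-/- cells stably complemented with human TDP1 were seeded at 400 cells/well in medium containing 20 nM camptothecin, exposed to pin-transferred compounds, and grown at 37 °C for at least 48 hr. Viability was read as ATP luminescence.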
IL1B secr inh – blocks inflammasome-driven IL-1 beta release. THP-1 LPS/ATP IL-1B secretion, AlphaLISA, 16 h; active compounds read low. activity change, % at 57.5 µM. hit rate 4.7% among 360,000. AID 743279; in the data active = activity change below about -50%; inconclusive = mostly about -30% to -49%
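Secreted IL-1B measured by AlphaLISA bead assay after 16 h compound exposure of THP-1 cells; compounds (final up to 57.5 uM) added 1 h before LPS (250 ng/mL) and ATP (1.25 mM) stimulation; lower signal means less secretion.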
TDP1 cell noCPT – qHTS for Inhibitors of human tyrosyl-DNA phosphodiesterase 1 (TDP1): qHTS in cells in absence of CPT | DT40 Tdp1-/- hTDP1 cells, no CPT, ATP luminescence, 48 h | hit rate 15% among 420,000 | Potency, µM (titrated, usually from 46.2 µM), without a hit: at the top dose activity change, negative = growth inhibition, most hits filed as inhibitors | AID 686978, 2013; also: potency is read from the fitted curve at half-maximal effect; nearly all actives have a fitted effect of over 55% in size
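No-CPT arm: Tdp1-/-;hTDP1 DT40 cells (400/well) plus compounds, incubated ≥48 hr at 37 °C. Readout CellTiter-Glo luminescence.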
ELG1 DNA repair – ELG1-dependent DNA repair inhibition; HEK293T ELG1-luciferase reporter, luminescence, 16 h; DNA damage induced by 5-fluorouridine; Potency, µM (top dose mostly 46.1 µM), inactives show at the highest dose activity change, negative = inhibition, hits mostly inhibitors; hit rate 2.3% among 330,000; AID 504467; also: potency is read from the fitted curve at half-maximal effect; nearly all actives have a fitted effect of over 55% in size
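Overnight (16 hr) co-exposure of 2,000 cells/well to 5-fluorouridine and compound at 37 °C preceded detection. Luciferase was quantified via ONE-Glo luminescence; loss of signal denotes inhibition.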
HT1080-NT tox – kills 2HG-producing HT-1080-NT fibrosarcoma cells. AID 686970. HT-1080-NT fibrosarcoma viability, CellTiter-Glo ATP luminescence, 48 h. hit rate 1.6% among 360,000. Potency, µM (series often up to 46.1 µM), for inactives: top-dose activity, negative = less viability, usual class: cytotoxic;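 also: NT is the 2HG producing partner of a matched IDH1 knockdown line; potency is read from the fitted curve at half-maximal effect; 0% = DMSO-treated cells and -100% = media-only wells without cells; nearly all actives have a fitted effect of over 55% in size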
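HT-1080-NT; 750 cells/well; 5% FBS RPMI; 48 h compound, 37 degrees C; CellTiter-Glo luminescence; curve fitting and curve-class assignment.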
HT1080 IDH1KD tx – kills HT-1080 cells with IDH1 knockdown; HT-1080 IDH1 knockdown viability, ATP luminescence, 48 h; Potency, µM (series often up to 46.1 µM), without a hit: at the top dose activity, negative = toxicity, most hits filed as cytotoxic; hit rate 2% among 360,000; AID 686971;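 also: potency is read from the fitted curve at half-maximal effect; 0% = DMSO wells and -100% = cell-free medium wells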
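CellTiter-Glo luminescence after 48 h compound exposure at 37 degrees C of IDH1-knockdown HT-1080 cells in 5% FBS RPMI. %Activity scaled between DMSO wells and cell-free media wells, with curves fitted and assigned curve classes.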
An asterisk follows results filed as active; u = inconclusive; x = not tested or not shown; ! = not active in a repeat; [ ] = dose if it differs, or a comment. Unless noted, calls follow the shape of the dose curve; as a rule, active = well fitted curve in the direction sought with a large enough effect; inconclusive = small, poorly fitted or top-dose-only effect, or another doubt; inactive = no such curve, though single readings can be large; an effect the other way counts as inactive or inconclusive. Unless noted, % is scaled to controls: 0 for no effect and ±100 for the full control effect.

SMILES	TDP1 cell CPT	IL1B secr inh	TDP1 cell noCPT	ELG1 DNA repair	HT1080-NT tox	HT1080 IDH1KD tx
O=C(c1ccc(F)cc1)C(CCCCCC(CN1CCOCC1)C(=O)c1ccc(F)cc1)CN1CCOCC1 (centres undefined)	u	u	18µM*	-17%	u	u
Cc1cc(N2CCN(C(C(=O)NC3CCCC3)c3ccco3)CC2)c2ccccc2n1 (centres undefined)	21µM*	-14	23µM*	x	-6%	-1%
Cc1ccc(S(=O)(=O)N2CCN(Cc3cccc(F)c3)CC2)cc1	-6%	2	-23%	x	18%	15%
Cc1nc2cc(NC(=O)c3ccc(S(=O)(=O)N(C)c4ccccc4)cc3)ccc2o1	u	-56*	16µM*	-19%	u	u
CC(C)(C)c1ccc(S(=O)(=O)N2CCN(C(=O)C3=COCCO3)CC2)cc1	29µM*	10	u	-4%	-3%[9.24 µM]	-2%
Cc1cc(N2CCOCC2)nc2ccc(Cl)cc12	-4%	-2	u	u	9%	5%
Cn1cc(CCNC(=O)CC2C(=O)NCCN2CC(c2ccccc2)c2ccccc2)cn1 (centres undefined)	3%	5	19%	10%	u	16%
O=C(CCCCCNc1nc(=S)[nH]c2ccccc12)NCCc1c[nH]c2ccccc12	18µM*	-78*	15µM*	18µM*	1%	4%
Cc1ccc(Nc2nc(Cl)nc(NC(C)(C)C)n2)cc1	u	-15	23µM*	u	-2%	-1%
Fc1ccc(-c2noc3ncnc(NCc4cccc(Cl)c4)c23)cc1	-4%	x	u	x	x	x
CNC(=O)N(O)C1N(C)C(=O)N(CC(=O)OC)C1(C)C (centres undefined)	-1%	-9	-4%	-4%	14%	6%
CC(C)c1ccc(NC(=O)CN2CCN(c3ccccn3)CC2)cc1	-24%	-8	-11%	-1%	9%	3%
COc1cccc(C(=O)Nc2ccc(F)cc2F)c1	-15%	-12	-15%	u	16%	-12%
CC(=O)N1CCCc2cc(S(=O)(=O)N(C)CC(=O)Nc3ccc(F)c(Cl)c3)ccc21	10µM*	x	21µM*	x	x	x
COc1ccc(NC(=O)CS(=O)(=O)c2ccc(F)cc2)cc1	16%	19	16%	u	8%	-1%
C=CCNC(=S)NNC(=O)C(CCCC)CC(C)O (centres undefined)	u	0	u	7%	7%	8%
CCOc1ccc2nc(N3CCCC(C(=O)Nc4c(C)cccc4C)C3)sc2c1 (centres undefined)	-49%	x	u	x	x	x
CNCCC=C1c2ccccc2C=Cc2ccccc21	16µM*	-51*	13µM*	x	21µM*	15µM*
O=C(O)c1ccc(Nc2c3ccccc3nc3ccccc23)cc1	1.3µM*	-13	2.1µM*	0%	-18%	-14%
CC(C)CNC(=O)C1(C)CCN1C(=O)c1ccc(C(C)(C)C)cc1 (centres undefined)	10µM*	51	8.2µM*	x	6%	-27%
COc1ccc(CCNC(=O)C(C)n2nc(C)c3sc4ccccc4c3c2=O)c(OC)c1 (centres undefined)	21µM*	x	16µM*	x	x	x
FC(F)(F)c1ccccc1-c1nc(NC2CC2)c2ccccc2n1	-5%	x	-27%	x	x	x
Cc1ccc(-c2noc(-c3cccnc3NCc3ccco3)n2)cc1	-21%	x	u	x	x	x
N#C/C(=C\c1ccc[nH]1)C(=O)Nc1ccccc1[N+](=O)[O-]	14%	0	12%	u	-22%	-28%
COc1ccc(-c2oc3c(c2C(=O)OCCCO)C(OCCO)CCC3)cc1 (centres undefined)	-1%	0	5%	x	0%	13%
SMILES	TDP1 cell CPT	IL1B secr inh	TDP1 cell noCPT	ELG1 DNA repair	HT1080-NT tox	HT1080 IDH1KD tx
COc1cc2c(cc1OC)C(c1cccc([N+](=O)[O-])c1)N(C(=O)CCC(=O)O)CC2 (centres undefined)	-5%	3	-19%	9%	0%	0%
O=C(Cc1cc(=O)[nH][nH]1)N/N=C/c1c(Cl)cccc1Cl	-7%	-100*!	-7%	12%	-8%	0%
c1cc2c(cc1C1CCCCC1)c1c3n2CCN=C3CCC1	u	u	u	-2%	21µM*	u
CCOc1ccc(/C=C/C(=O)CCC(=O)O)cc1	-4%	-5	-13%	u	18%	11%
Cc1ccc(S(=O)(=O)Nc2ccc3cn[nH]c3c2)c(C)c1	u	42	-19%	0%	-4%[9.24 µM]	-9%
O=C(c1cnn2c(-c3ccccc3)cc(-c3ccccc3)nc12)N1CCN(Cc2ccccc2)CC1	u	-4	-29%	x	0%	0%
COc1ccccc1NC(=O)Nc1nc(C(N)Cc2ccc(Cl)cc2)cs1 (centres undefined)	9.2µM*	-12	23µM*	x	u	u
O=C1COc2ccc(C(=O)COC(=O)CCSc3ccccc3)cc2N1	7%	62	-11%	-2%	-5%	8%
N#Cc1c(NC(=S)NC(=O)c2ccccc2)sc2c1CCCC2	u	2	u	u	8%	2%
CCOC(=O)c1ccc(NC(=O)CN(c2ccc(C)cc2)S(=O)(=O)c2c(C)nn(C)c2C)cc1	23µM*	13	u	u	u	u
COc1ccccc1CNc1ncncc1-c1cccc(C#N)c1	-16%	x	-17%	x	x	x
CCN1CCN(C(=O)c2ccc(COc3cccc(Cl)c3)o2)CC1	u	-7	-24%	u	u	-1%
CCn1cc(C(=O)NCC(=O)OC)c2cc(OC)c(OC)cc2c1=O	-5%	20	-2%	-3%	9%	11%
CC1CCN(S(=O)(=O)c2ccc3c(c2)c(=O)c(C(=O)NCc2ccco2)cn3C)CC1	21µM*	-11	21µM*	18µM*	-15%	-18%
COc1cc2ncnc(NCc3ccc(C)cc3)c2cc1OC	u	-1	23µM*	u	3%	-13%
